Measurements reported in PubChem BioAssay AID540313 (Sanford-Burnham Center for Chemical Genomics, 2011).
Fewer than 10 of roughly 2,500 compounds were called active. Only a sample is shown. Unmarked numbers belong to inactive results.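 How the source made its calls: active means inhibition of at least 30% at 20 µM; inactive means the rest.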

Experiment: colorimetric readout interference by compounds, confirmation, artefact control for Scp-1 inhibitor project, biochemical, single concentration (AID 540313);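 further: compounds added after enzyme reaction finished so only phosphate colour detection is probed; plate controls were DMSO wells with completed Scp-1 reaction for no effect and substrate wells lacking enzyme for full effect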
Settings: Colorimetric interference counterscreen, malachite green absorbance 630 nm; at 20 µM; stronger effect = higher value

Row | SMILES | apparent inhibition (interference)
1 | O=c1c2cc(-c3ccccc3)sc2nc2n1N=C(c1cccs1)CS2 | -15.6%
2 | O=C(c1ccc(CS(=O)(=O)c2ccccc2)o1)N1CCN(c2ccccc2)CC1 | -14.5%
3 | Cc1ccc(C(=O)NNC(=O)c2cc3cc4ccccc4nc3s2)cc1 | -12.3%
4 | N#CC1=C(SCc2ccccc2)NC(=O)C(C#N)C12CCCC2 (stereo unspecified) | -3.5%
5 | COc1cccc2sc(N(CCCN(C)C)C(=O)C(c3ccccc3)c3ccccc3)nc12 | -9.56%
6 | CN(c1ccccc1)S(=O)(=O)c1ccc(Cl)c(C(=O)OCC(=O)NCc2ccco2)c1 | -22.8%
7 | Nn1cnnc1N/N=C/c1cc([N+](=O)[O-])c(Cl)cc1Cl | 2.55%
8 | O=C(COC(=O)/C=C/c1ccc(Br)o1)Nc1cccc(S(=O)(=O)N2CCOCC2)c1 | -18.6%
9 | Cc1nnc(SCC(=O)Nc2ccc(S(=O)(=O)Nc3ccc(Cl)nn3)cc2)s1 | -18.9%
10 | O=C(COC(=O)CCC(=O)c1cccs1)NCc1ccco1 | -8.73%
11 | COCCCNc1nc2ccccc2nc1NS(=O)(=O)c1ccc(F)cc1 | -12.6%
12 | O=S(=O)(Nc1ccccc1Cl)c1cccc2nsnc12 | -11.2%
13 | CC(NC(=O)CC1SC(N)=NC1=O)c1ccccc1 (stereo unspecified) | -25.2%
14 | O=C(O)c1ccc(N/N=C/c2ccc3ncccc3c2)cc1 | -19.2%
15 | ON=C1/C(=N\O)CC2(C/C1=N/O)OCCO2 | -6.8%
16 | O=C(Nc1cc(S(=O)(=O)N2CCCCC2)ccc1Cl)C1COc2ccccc2O1 (stereo unspecified) | -8.46%
17 | Cc1nn(-c2cc(Cl)ccc2N)c(=O)c2ccccc12 | -5.43%
18 | Cc1ccc(CN2CCN(c3ccccc3Cl)CC2)o1 | -14.5%
19 | CN(CC(=O)Nc1cccc(F)c1)C(=O)C1CC(=O)N(CCc2ccccc2)C1 (stereo unspecified) | -6.79%

Row | SMILES | apparent inhibition (interference)
20 | COc1ccc(NC(=O)N(C)C[C@H]2Oc3ccc(NC(=O)C4CC4)cc3C(=O)N([C@H](C)CO)C[C@@H]2C)cc1 | -15.3%
21 | COc1ccc(Cl)cc1C=CC=NNC(=O)c1ccncc1 | -8.46%
22 | Cc1ccc(S(=O)(=O)Nc2ccc3c(c2)C(=O)N([C@H](C)CO)C[C@@H](C)[C@@H](CN(C)C(=O)Nc2cccc4ccccc24)O3)cc1 | -13.6%
23 | C=C1c2cccc(OC)c2O[C@H](C(=O)OCC)[C@@H]1CCCCCC | -7.63%
24 | COc1cccc(CNS(=O)(=O)c2csc(C(N)=O)c2)c1 | -12.8%
25 | O=C(Nc1cccc(F)c1)[C@@H]1CCCN1 | -5.98%
26 | O=C(c1ccc2c(c1)OCO2)N1CCNc2ccccc2C1 | -25.4%
27 | C[C@H](CO)N1C[C@H](C)[C@H](CN(C)C(=O)Nc2ccc(C(F)(F)F)cc2)Oc2c(NC(=O)c3ccncc3)cccc2C1=O | -21.4%
28 | Cc1ccccc1NC(=O)CN1C(=O)N/C(=C\c2cccn2-c2cccc(C(=O)O)c2)C1=O | 6.13%
29 | N#Cc1c(-c2cccs2)nc(SCC(=O)c2ccc(Br)cc2)[nH]c1=O | -20.8%
30 | O=C(NNC(=O)c1ccc2ccccc2c1)c1ccc(Cl)cc1 | -9.26%
31 | N#Cc1ccc(C(=O)Nc2cccc3cccnc23)c(F)c1 | -4.88%
32 | Cc1ccc(S(=O)(=O)Nc2nc(C)cc(-n3nc(C)cc3C)n2)cc1 | -5.43%
33 | O=C(CN1CCN(S(=O)(=O)/C=C/c2ccccc2)CC1)NC(=O)NCc1ccco1 | -17.5%
34 | Cc1ccc(Cc2nnc(SCC(=O)Nc3ccc(C)cc3C)[nH]c2=O)cc1 | -12.9%
35 | O=C(Cn1cc(/C=N/NC(=O)c2cccc(C(F)(F)F)c2)c2ccccc21)Nc1ccc(F)cc1 | -10.9%
36 | CC1=NNC(=O)C1CCC(=O)N/N=C\c1cccc(Cl)c1 (stereo unspecified) | -21.4%
37 | CCCc1nc(-c2cc3cc(C)ccc3[nH]c2=O)no1 | -14%
38 | COc1cccc(NC(C)=[N+](C)CCNS(=O)(=O)c2ccc(Cl)cc2)c1 | -6.24%

Row | SMILES | apparent inhibition (interference)
39 | Cc1ccc(N=Cc2c(O)n(-c3nccs3)c(=O)c3ccccc23)c(C)c1 | -22.5%
40 | O=C(CN1CCN(c2ccc(Cl)cc2)CC1)c1ccccc1 | -14.5%
41 | O=C(Cn1nnc(-c2ccc3c(c2)OCO3)n1)NCc1ccco1 | -12%
42 | Cc1cc(/C=C2\SC(=O)N(C)C2=O)c(C)n1-c1cccc(C(=O)O)c1 | -18.6%
43 | Cc1c(CCC(=O)O)c(=O)oc2c(C)c(OCc3ccccc3Cl)ccc12 | -5.7%
44 | COc1ccc2[nH]c3c(C)c4cc[n+](C)cc4c(C)c3c2c1 | -5.15%
45 | NC(=O)NC(=O)CSc1nc2cc([N+](=O)[O-])ccc2n1-c1cccc(C(F)(F)F)c1 | -5.7%
46 | CCOc1ccccc1/C=c1\sc2nc(-c3ccco3)nn2c1=O | -22.1%
47 | Cc1ccc(/C=C/C(=O)Nc2ccc([N+](=O)[O-])c(NC(=O)/C=C/c3ccc(C)o3)c2)o1 | 2.53%
48 | COc1ccc(OC)c(NC(=O)CSc2nc(-c3ccccc3)cc(=O)[nH]2)c1 | -14.8%
49 | COc1ccc(OCC(=O)NNC(=O)c2ccc(-c3ccccc3)cc2)cc1 | -11.5%
50 | Cc1c([N+](=O)[O-])c(N)nn1C | 2.28%
51 | O=C1NN(c2ccccc2)C(=O)/C1=C/c1ccc(-c2cccc(C(=O)O)c2)o1 | 0.06%
52 | COc1ccc(/C=C/C(=O)OCC(=O)NC2CCCCCC2)cc1OC | 5.86%
53 | Cc1ccc(CCCOC(=O)C[N+]2(C)CCCC2)cc1 | -20%
54 | Cc1c(CCC(=O)O)c(=O)oc2cc(OCc3ccc(Br)cc3)ccc12 | -11.7%
55 | CC1CCN(c2ccc(S(=O)(=O)Nc3cc(C(=O)O)cc(C(=O)O)c3)cc2[N+](=O)[O-])CC1 | -19.7%
56 | CC(=O)Nc1ccc(N2C(=O)CCC2=O)cc1C | -12.9%
